Data: PubChem BioAssay (EPA / NIEHS)
Records with an inconclusive call do not appear. Calls of active or inactive are those of the source. The calls were made as follows: active = hit-call score of the fitted dose curve at least 0.9, where 1 is the maximum; inconclusive = response in the unintended direction; inactive = score below 0.9.

What was measured:
[1] = target: Retinoic acid receptor alpha (Homo sapiens) (UniProt P10276); experiment: NVS_NR_hRAR_Antagonist: NovaScreen (NVS) Nuclear Receptor Binding Assay for human Retinoic Acid Alpha Receptor Antagonism (RAR) (AID 2283358)
Sequence of Retinoic acid receptor alpha (Homo sapiens) (P10276 whole entry, looked up): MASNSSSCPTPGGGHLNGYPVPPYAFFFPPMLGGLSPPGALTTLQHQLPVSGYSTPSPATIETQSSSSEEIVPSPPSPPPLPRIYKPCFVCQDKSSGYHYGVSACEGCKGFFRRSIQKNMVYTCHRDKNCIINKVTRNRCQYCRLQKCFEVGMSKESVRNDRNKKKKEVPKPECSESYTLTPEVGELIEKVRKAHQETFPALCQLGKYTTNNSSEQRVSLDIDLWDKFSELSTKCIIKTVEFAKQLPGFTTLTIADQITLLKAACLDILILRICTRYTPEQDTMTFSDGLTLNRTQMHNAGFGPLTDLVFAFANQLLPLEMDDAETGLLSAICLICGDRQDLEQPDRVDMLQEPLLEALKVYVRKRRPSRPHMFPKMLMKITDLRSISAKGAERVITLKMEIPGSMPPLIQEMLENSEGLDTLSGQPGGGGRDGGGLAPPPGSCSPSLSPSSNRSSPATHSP
Method in brief: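 RARalpha antagonism was read by TR-FRET as loss of binding signal versus DMSO, 2 h after chemical addition, in a biochemical format. Single-concentration duplicates (25 uM) were run first, and actives were retested in concentration series.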

[2] = target: Retinoic acid receptor alpha (Homo sapiens) (UniProt P10276); experiment: NVS_NR_hRARa_Agonist: NovaScreen (NVS) Nuclear Receptor Binding Assay for human Retinoic Acid Alpha Receptor Agonism (RAR) (AID 2283361)
Method in brief: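 Agonist-mode TR-FRET binding format using extracted protein, measured at 2 h post-dosing. Initial duplicate single-point screen at 25 uM preceded concentration series for actives; activity was normalized to DMSO baseline.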

[3] = target: Glucocorticoid receptor (Homo sapiens) (UniProt P04150); experiment: NVS_NR_hGR: NovaScreen (NVS) Nuclear Receptor Binding Assay for human Glucocorticoid Receptor (GR) (AID 2283363);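 as to AC50: activity is loss of specific radioligand binding signal relative to DMSO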
Method in brief: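 Compounds first tested in duplicate at 25 uM, actives followed up in concentration series. Binding to extracted GR protein measured as competitive radioligand displacement, filter scintillation read 16 h post-dosing, normalised to DMSO.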

[4] = target: human Serotonin Transporter (SERT), SLC6A4 (gene 6532) (UniProt P31645); experiment: NVS_TR_hSERT: NovaScreen (NVS) Transporter Assay for human Serotonin Transporter (SERT) (AID 2283372)
Method in brief: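 Human platelet membrane preparation; displacement of radioligand from serotonin transporter measured after 1 h by filtration and scintillation counting. Single 25 uM duplicate screen, then concentration series for actives, with DMSO as negative baseline.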

[5] = tested on: rat Norepinephrine Transporter (NET), gene 83511; experiment: NVS_TR_rNET: NovaScreen (NVS) Transporter Assay for rat Norepinephrine Transporter (NET) (AID 2283373)
Method in brief: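 Competitive radioligand displacement at the rat NET using forebrain membrane preparations, 1 h incubation, filter-based scintillation readout. Primary testing in duplicate at a single 25 uM concentration; confirmed actives retested across concentrations.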

[6] = target: rat Androgen Receptor (AR), Ar (gene 24208) (UniProt P15207); experiment: NVS_NR_rAR: NovaScreen (NVS) Nuclear Receptor Binding Assay for rat Androgen Receptor (AR) (AID 2283366)
Method in brief: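 Actives from a duplicate single-concentration (25 uM) primary run went on to concentration series. Displacement of radioligand was counted by filtration and scintillation, 18 h post-dose, using prostate extracts from testosterone-pretreated rats, with DMSO as baseline.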

[7] = target: human Adenosine Transporter (Adot), SLC29A1 (gene 2030) (UniProt Q99808); experiment: NVS_TR_hAdoT: NovaScreen (NVS) Transporter Assay for human Adenosine Transporter (Adot) (AID 2283368)
Sequence of human Adenosine Transporter (Adot), SLC29A1 (gene 2030) (Q99808 whole entry, looked up): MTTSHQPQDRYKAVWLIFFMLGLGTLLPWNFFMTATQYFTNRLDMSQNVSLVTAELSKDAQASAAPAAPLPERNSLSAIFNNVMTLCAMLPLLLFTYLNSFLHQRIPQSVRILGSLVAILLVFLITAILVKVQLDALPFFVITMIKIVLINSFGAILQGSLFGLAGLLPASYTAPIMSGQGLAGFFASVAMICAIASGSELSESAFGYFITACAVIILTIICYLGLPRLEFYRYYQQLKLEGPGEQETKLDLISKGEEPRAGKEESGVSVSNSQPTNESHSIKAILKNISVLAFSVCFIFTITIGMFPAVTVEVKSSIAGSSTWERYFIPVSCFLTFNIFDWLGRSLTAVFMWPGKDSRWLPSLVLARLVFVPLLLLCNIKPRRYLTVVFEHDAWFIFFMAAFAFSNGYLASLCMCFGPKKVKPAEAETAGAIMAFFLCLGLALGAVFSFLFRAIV
Method in brief: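 Binding displacement on U937 extracted protein, read 1 h post-dose by filtration and scintillation counting. Primary duplicate test at 25 uM, then singleton concentration series with 50 uM top; DMSO baseline.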

[8] = target: Estrogen receptor beta (Homo sapiens) (UniProt Q92731); experiment: OT_ER_ERbERb_0480: Odyssey Thera (OT) 8-hour HEK293T Protein-Complementation Assay for Estrogen Receptor-beta/-beta Homodimer (AID 2283357);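 also: active means signal gain over DMSO baseline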
Sequence of Estrogen receptor beta (Homo sapiens) (Q92731 whole entry, looked up, the tested form may be a part): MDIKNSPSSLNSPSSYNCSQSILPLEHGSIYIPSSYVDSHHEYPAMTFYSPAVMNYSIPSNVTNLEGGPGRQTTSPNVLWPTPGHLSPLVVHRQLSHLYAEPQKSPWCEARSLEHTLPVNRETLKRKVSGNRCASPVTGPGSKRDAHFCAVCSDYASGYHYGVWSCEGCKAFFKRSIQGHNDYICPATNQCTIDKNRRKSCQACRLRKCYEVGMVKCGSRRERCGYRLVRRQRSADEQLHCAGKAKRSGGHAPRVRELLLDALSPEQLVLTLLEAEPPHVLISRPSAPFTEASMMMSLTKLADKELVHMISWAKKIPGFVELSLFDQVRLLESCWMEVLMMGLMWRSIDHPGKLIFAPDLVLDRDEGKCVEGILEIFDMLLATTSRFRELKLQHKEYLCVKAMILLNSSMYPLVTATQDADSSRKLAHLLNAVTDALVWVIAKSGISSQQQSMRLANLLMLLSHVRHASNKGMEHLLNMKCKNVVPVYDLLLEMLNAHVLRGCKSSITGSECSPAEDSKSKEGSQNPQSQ
Method in brief: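 ER-beta LBD homodimer PCA stably expressed in HEK293T; 8 h compound exposure, then formaldehyde fixation and Draq5 staining. Gain in nuclear/cytoplasmic fluorescence intensity versus DMSO vehicle, read on laser scanning cytometer.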

[9] = target: human Dopamine Transporter (DAT), SLC6A3 (gene 6531) (UniProt Q01959); experiment: NVS_TR_hDAT: NovaScreen (NVS) Transporter Assay for human Dopamine Transporter (DAT) (AID 2283374);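 also: activity means loss of bound radioligand signal relative to DMSO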
Sequence of human Dopamine Transporter (DAT), SLC6A3 (gene 6531) (Q01959 whole entry, looked up): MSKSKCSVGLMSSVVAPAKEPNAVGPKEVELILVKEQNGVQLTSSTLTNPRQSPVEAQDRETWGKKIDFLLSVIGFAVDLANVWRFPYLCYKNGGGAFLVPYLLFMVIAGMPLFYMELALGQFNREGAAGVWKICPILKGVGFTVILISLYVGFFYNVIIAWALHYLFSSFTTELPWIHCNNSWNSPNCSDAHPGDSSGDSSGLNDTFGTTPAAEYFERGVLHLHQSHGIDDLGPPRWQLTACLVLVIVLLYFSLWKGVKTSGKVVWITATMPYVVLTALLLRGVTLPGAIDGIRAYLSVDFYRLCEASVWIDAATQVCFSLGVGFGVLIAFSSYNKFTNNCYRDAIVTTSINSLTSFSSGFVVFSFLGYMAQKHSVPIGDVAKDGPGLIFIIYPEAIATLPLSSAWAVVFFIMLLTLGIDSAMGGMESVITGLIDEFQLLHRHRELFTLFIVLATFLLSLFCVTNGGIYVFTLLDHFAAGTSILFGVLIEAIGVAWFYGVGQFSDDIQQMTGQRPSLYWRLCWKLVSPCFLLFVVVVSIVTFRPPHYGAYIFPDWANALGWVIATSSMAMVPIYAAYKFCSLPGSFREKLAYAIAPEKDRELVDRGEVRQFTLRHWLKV
Method in brief: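 Duplicate single-point screening at 25 uM preceded concentration-series follow-up of actives. Binding was measured by competitive displacement of a radioligand from DAT protein, filter-counted by scintillation 1 h after dosing. Decrease relative to DMSO taken as activity.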

[10] = target: Nuclear receptor subfamily 1 group I member 2 (Homo sapiens) (UniProt O75469); experiment: NVS_NR_hPXR: NovaScreen (NVS) Nuclear Receptor Binding Assay for human Pregnane X Receptor (PXR) (AID 2283365);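 also: a drop in FRET signal versus DMSO baseline means the compound binds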
Sequence of Nuclear receptor subfamily 1 group I member 2 (Homo sapiens) (O75469 whole entry, looked up): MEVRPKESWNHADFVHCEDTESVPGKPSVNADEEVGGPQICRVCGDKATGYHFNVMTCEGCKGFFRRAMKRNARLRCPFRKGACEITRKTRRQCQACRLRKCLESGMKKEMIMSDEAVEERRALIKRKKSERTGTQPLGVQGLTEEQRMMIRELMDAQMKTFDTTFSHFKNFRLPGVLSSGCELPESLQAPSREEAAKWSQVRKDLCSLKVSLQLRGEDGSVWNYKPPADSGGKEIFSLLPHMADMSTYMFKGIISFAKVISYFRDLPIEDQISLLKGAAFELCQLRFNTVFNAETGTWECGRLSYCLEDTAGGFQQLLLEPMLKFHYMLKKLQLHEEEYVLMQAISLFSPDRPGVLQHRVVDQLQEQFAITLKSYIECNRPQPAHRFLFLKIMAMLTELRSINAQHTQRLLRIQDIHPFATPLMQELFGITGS
Method in brief: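 Human PXR protein, cell-free; compound added, incubated 2 h, TR-FRET read. Signal decrease vs DMSO = binding. Screened 25 uM duplicate, actives re-run as dilution series.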

[11] = target: human Peroxisome Proliferator-activated Receptor alpha (PPARa), PPARA (gene 5465) (UniProt Q07869); experiment: NVS_NR_hPPARa: NovaScreen (NVS) Nuclear Receptor Binding Assay for human Peroxisome Proliferator-activated Receptor alpha (PPARa) (AID 2283359);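 also: activity means loss of TR-FRET signal versus DMSO baseline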
Sequence of human Peroxisome Proliferator-activated Receptor alpha (PPARa), PPARA (gene 5465) (Q07869 whole entry, looked up): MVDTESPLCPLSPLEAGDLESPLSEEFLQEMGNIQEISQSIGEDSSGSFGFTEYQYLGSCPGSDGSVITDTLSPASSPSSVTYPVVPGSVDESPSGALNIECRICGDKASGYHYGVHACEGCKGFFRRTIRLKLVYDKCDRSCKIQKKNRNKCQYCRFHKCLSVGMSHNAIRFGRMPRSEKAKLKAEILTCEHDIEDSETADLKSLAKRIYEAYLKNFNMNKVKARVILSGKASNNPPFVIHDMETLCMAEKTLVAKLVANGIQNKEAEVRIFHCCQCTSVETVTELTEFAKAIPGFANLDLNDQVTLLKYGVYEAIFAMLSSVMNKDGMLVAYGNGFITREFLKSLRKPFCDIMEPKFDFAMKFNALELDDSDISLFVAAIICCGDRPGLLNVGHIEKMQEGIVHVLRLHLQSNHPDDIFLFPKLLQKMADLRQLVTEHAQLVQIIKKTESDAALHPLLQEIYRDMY
Method in brief: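 Loss of TR-FRET binding signal relative to DMSO was measured 1 h after chemical addition to extracted receptor protein. Chemicals were first tested in duplicate at 25 uM, and actives were followed up in concentration series.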

[12] = target: rat Serotonin Transporter (SERT), Slc6a4 (gene 25553) (UniProt P31652); experiment: NVS_TR_rSERT: NovaScreen (NVS) Transporter Assay for rat Serotonin Transporter (SERT) (AID 2283375)
Sequence of rat Serotonin Transporter (SERT), Slc6a4 (gene 25553) (P31652 whole entry, looked up): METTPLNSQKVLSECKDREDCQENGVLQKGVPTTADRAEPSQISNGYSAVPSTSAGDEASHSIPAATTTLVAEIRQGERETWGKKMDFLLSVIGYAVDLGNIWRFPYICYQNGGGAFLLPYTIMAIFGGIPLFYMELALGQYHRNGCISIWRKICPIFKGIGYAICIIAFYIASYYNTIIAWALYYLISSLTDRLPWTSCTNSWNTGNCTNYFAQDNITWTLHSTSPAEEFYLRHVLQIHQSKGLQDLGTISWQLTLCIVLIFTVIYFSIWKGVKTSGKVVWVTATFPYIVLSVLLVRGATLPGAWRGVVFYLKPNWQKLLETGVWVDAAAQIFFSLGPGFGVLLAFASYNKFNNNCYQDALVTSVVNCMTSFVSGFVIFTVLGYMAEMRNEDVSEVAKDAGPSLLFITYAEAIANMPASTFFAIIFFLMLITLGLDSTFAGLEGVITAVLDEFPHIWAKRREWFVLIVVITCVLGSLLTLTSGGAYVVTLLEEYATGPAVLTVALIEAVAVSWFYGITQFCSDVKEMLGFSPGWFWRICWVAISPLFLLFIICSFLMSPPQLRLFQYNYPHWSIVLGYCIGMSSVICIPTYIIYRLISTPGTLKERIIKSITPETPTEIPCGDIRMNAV
Method in brief: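 Filtration-based radiodetection quantified loss of specific radioligand binding in rat forebrain membranes after 1 hour of chemical exposure, relative to DMSO. Chemicals were first tested in duplicate at 25 uM.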

[13] = target: human Norepinephrine Transporter (NET), SLC6A2 (gene 6530) (UniProt P23975); experiment: NVS_TR_hNET: NovaScreen (NVS) Transporter Assay for human Norepinephrine Transporter (NET) (AID 2283377);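 also: cell-free membrane protein extracted from CHO cells expressing human NET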
Method in brief: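 Single-concentration duplicate screen at 25 uM, then concentration-response for actives; displacement of specific radioligand from human NET in CHO membrane extracts, filter-based scintillation detection at 1 h relative to DMSO.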

[14] = target: Peroxisome proliferator-activated receptor gamma (Homo sapiens) (UniProt P37231); experiment: NVS_NR_hPPARg: NovaScreen (NVS) Nuclear Receptor Binding Assay for human Peroxisome Proliferator-activated Receptor gamma (PPARg) (AID 2283370)
Sequence of Peroxisome proliferator-activated receptor gamma (Homo sapiens) (P37231 whole entry, looked up): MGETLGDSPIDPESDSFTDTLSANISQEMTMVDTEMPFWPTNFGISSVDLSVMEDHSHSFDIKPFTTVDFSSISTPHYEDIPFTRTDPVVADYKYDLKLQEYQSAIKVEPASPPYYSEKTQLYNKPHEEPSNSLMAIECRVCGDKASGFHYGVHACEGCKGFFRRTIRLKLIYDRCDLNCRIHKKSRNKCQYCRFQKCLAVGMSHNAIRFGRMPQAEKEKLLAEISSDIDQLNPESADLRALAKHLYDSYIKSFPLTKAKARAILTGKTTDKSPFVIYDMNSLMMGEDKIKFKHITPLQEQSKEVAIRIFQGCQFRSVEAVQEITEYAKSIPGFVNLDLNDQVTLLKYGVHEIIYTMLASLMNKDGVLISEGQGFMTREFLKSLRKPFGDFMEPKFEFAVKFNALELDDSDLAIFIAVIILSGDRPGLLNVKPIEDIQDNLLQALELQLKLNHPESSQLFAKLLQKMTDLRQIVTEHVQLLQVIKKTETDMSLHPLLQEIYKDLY
Method in brief: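 Chemicals were tested first in duplicate at 25 uM, then in concentration series if active. Binding to cell-free PPARg protein was measured by fluorescence polarization after 2 h, with loss of signal scored against DMSO.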

[15] = target: human Thyroid Receptor Alpha (TRa), THRA (gene 7067) (UniProt P10827); experiment: NVS_NR_hTRa_Antagonist: NovaScreen (NVS) Nuclear Receptor Binding Assay for human Thyroid Receptor Alpha Antagonism (TRa) (AID 2283362);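 also: activity is loss of signal relative to DMSO baseline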
Sequence of human Thyroid Receptor Alpha (TRa), THRA (gene 7067) (P10827 whole entry, looked up): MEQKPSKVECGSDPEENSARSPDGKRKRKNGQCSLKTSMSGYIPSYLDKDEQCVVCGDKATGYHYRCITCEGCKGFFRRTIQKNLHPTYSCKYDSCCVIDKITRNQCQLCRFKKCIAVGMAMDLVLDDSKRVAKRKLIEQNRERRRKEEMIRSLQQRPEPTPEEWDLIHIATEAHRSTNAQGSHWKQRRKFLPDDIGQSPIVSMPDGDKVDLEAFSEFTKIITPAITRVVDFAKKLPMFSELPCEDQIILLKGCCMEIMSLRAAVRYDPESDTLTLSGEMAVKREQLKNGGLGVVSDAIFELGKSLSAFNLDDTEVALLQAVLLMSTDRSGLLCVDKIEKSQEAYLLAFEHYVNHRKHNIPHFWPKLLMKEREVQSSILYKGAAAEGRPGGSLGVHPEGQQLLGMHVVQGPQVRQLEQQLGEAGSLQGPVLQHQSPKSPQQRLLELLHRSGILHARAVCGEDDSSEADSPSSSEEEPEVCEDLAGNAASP
Method in brief: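 Extracted protein, cell-free; 1 h incubation after dosing; AlphaLISA chemiluminescence binding readout. DMSO = baseline/neg ctrl; signal loss = activity. Primary: duplicate, 25 uM; secondary: conc. series on actives.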

[16] = target: guinea pig Sigma Receptor, Non-selective Binding, SIGMAR1 (gene 100135589) (UniProt Q60492); experiment: NVS_OR_gSIGMA_NonSelective: NovaScreen (NVS) Nuclear Receptor Binding Assay for guinea pig Sigma Receptor, Non-selective Binding (AID 2283367)
Sequence of guinea pig Sigma Receptor, Non-selective Binding, SIGMAR1 (gene 100135589) (Q60492 whole entry, looked up): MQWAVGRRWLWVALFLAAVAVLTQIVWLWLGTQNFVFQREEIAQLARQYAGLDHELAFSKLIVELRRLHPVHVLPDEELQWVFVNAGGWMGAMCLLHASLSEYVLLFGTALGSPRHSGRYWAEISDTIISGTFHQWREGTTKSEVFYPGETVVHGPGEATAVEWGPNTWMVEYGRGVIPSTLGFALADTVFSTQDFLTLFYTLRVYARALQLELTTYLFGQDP
Method in brief: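 Guinea pig brain membrane sigma sites were labelled with a radioligand, and bound radioactivity was counted after filtration 1 h post-dose. Compounds were screened at 25 uM in duplicate, then retested as concentration series when active.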

[17] = tested on: guinea pig Dopamine Transporter (DAT), gene 100714898; experiment: NVS_TR_gDAT: NovaScreen (NVS) Transporter Assay for guinea pig Dopamine Transporter (DAT) (AID 2283369);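 also: active compounds lower bound radioligand signal relative to DMSO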
Method in brief: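 Scintillation counts of filter-retained radioligand report binding to guinea pig striatal membranes after 2 h. Activity scored as signal loss relative to DMSO, first at 25 uM in duplicate, then in concentration series to 50 uM.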

`Cc1nc(-c2ccccn2)ncc1C(=O)Nn1cc(C)c2cc(F)ccc21` was tested, and the outcome [1] was “inactive”.

With `COc1cc(C(C)C)c2c(c1)S(=O)(=O)N(COc1cc(=O)n3cccc(OCCN4CCCCC4)c3n1)C2=O` the outcome [1] was “inactive” and the outcome [2] was “inactive”.

In the case of `c1ccc(C(O[C@@H]2CCCN(CCc3ccc4c(c3)OCO4)C2)c2ccccc2)cc1`, the outcome [3] was “inactive”, the outcome [4] was “inactive” and the AC50 [5] was 11.4 µM (active).

In the case of `C=CCc1cc(S(=O)(=O)c2ccc(O)c(CC=C)c2)ccc1O`, the AC50 [3] was 4.59 µM (active), the AC50 [6] was 4.5 µM (active) and the AC50 [7] was 25 µM (active).

For `CCCCCCCCCCCCCCCCOS(=O)(=O)O`, the AC50 [6] was 3.03 µM (active).

In the case of `CCn1nc(C)c2c1C(=O)NCC(c1ccc(O)cc1)=N2`, the outcome [7] was “inactive” and the outcome [5] was “inactive”.

With `OCCOCCOCCO` the outcome [4] was “inactive”.

For `NC(=O)N1c2ccccc2C=Cc2ccccc21`, the outcome [8] was “inactive” and the outcome [1] was “inactive”.

For `CC[C@H](C)C(=O)O[C@H]1C[C@H](O)C=C2C=C[C@H](C)[C@H](CC[C@@H](O)C[C@@H](O)CC(=O)O)[C@H]21`, the outcome [8] was “inactive”, the AC50 [3] was 15.5 µM (active) and the outcome [9] was “inactive”.

With `O=C(NO)C1(NS(=O)(=O)c2ccc(Oc3ccc(F)cc3)cc2)CCOCC1` the outcome [8] was “inactive” and the AC50 [9] was 8.77 µM (active).

For `OCC(CO)(CO)CO`, the outcome [8] was “inactive” and the outcome [10] was “inactive”.

For `CCc1ccc(O)c(C(C)(C)C)c1`, the AC50 [8] was 11.9 µM (active) and the outcome [11] was “inactive”.

For `OC[C@H]1O[C@@](CO)(O[C@H]2O[C@H](CO)[C@@H](O)[C@H](O)[C@H]2O)[C@@H](O)[C@@H]1O`, the outcome [8] was “inactive”.

`CCCOc1ccc(S(=O)(=O)N2CCN(CC)CC2)cc1-c1nc2c(CC)n(Cc3ccccn3)nc2c(=O)[nH]1` was tested, and the outcome [8] was “inactive”, the AC50 [9] was 25 µM (active) and the outcome [12] was “inactive”.

`NC(=O)N(O)[C@@H]1COc2cc(OCc3ccccc3)ccc21` was tested, and the outcome [8] was “inactive”.

In the case of `O=C(O)c1cccc(C[C@@H]2COc3ccc(OCc4nc5cc(F)ccc5s4)cc3[C@@H]2O)c1`, the outcome [8] was “inactive”, the outcome [11] was “inactive” and the outcome [13] was “inactive”.

For `Cc1ccc(S(=O)(=O)NC(=O)NN2CCCCCC2)cc1`, the outcome [8] was “inactive” and the outcome [12] was “inactive”.

`CNC(C)=O` was tested, and the outcome [8] was “inactive” and the outcome [13] was “inactive”.

For `NC(=O)NN=Cc1ccc([N+](=O)[O-])o1`, the outcome [14] was “inactive”.

In the case of `C[C@]12C=CC(=O)C=C1CC[C@H]1[C@@H]3C[C@@H](O)[C@](O)(C(=O)CO)[C@@]3(C)C[C@H](O)[C@@]12F`, the AC50 [3] was 0.0746 µM (active) and the outcome [10] was “inactive”.

For `c1ccc2c(c1)-c1cccc3c1c-2cc1ccccc13`, the outcome [8] was “inactive” and the outcome [14] was “inactive”.

With `CC(C)C(=O)Nc1ccc([N+](=O)[O-])c(C(F)(F)F)c1` the outcome [8] was “inactive”, the outcome [11] was “inactive” and the outcome [15] was “inactive”. The outcome [16] was “inactive”.

For `CCCCCCCCCC`, the outcome [8] was “inactive”, the outcome [16] was “inactive” and the outcome [17] was “inactive”. The outcome [9] was “inactive” and the outcome [12] was “inactive”.

With `CCCCCCCCCCCCCCO` the outcome [8] was “inactive” and the outcome [11] was “inactive”.

For `OC(CCl)CCl`, the AC50 [11] was 40.2 µM (active) and the outcome [9] was “inactive”.

For `CC(C)CC(C)O` (stereo unspecified), the outcome [8] was “inactive”.

With `CCOc1ccc2[nH]cc(C(=O)NCc3ccccc3)c(=O)c2n1` the outcome [8] was “inactive” and the outcome [14] was “inactive”.

With `CCCCCCCC/C=C\CCCCCCCC(=O)OC[C@@H](O)[C@H]1OC[C@H](O)[C@H]1O` the outcome [8] was “inactive”, the outcome [1] was “inactive” and the AC50 [11] was 0.845 µM (active). For the same molecule, the outcome [10] was “inactive”.

With `CCCCCCCCN(C)C` the outcome [2] was “inactive”, the AC50 [16] was 1.88 µM (active) and the AC50 [12] was 12.5 µM (active).

For `O=S(=O)(O)c1ccc(N=Nc2c(O)ccc3cc(S(=O)(=O)O)ccc23)cc1`, the outcome [12] was “inactive”.

`CC(C)c1nnc2ccc(-c3ocnc3-c3cc(F)ccc3F)cn12` was tested, and the outcome [8] was “inactive” and the outcome [9] was “inactive”.

`OC[C@H]1O[C@@H]2O[C@H]3[C@H](O)[C@@H](O)[C@@H](O[C@H]4[C@H](O)[C@@H](O)[C@@H](O[C@H]5[C@H](O)[C@@H](O)[C@@H](O[C@H]6[C@H](O)[C@@H](O)[C@@H](O[C@H]7[C@H](O)[C@@H](O)[C@@H](O[C@H]1[C@H](O)[C@H]2O)O[C@@H]7CO)O[C@@H]6CO)O[C@@H]5CO)O[C@@H]4CO)O[C@@H]3CO` was tested, and the outcome [8] was “inactive” and the outcome [15] was “inactive”.

`Cc1cccc(O)c1C` was tested, and the outcome [8] was “inactive” and the outcome [14] was “inactive”.

For `CCCCN1C(=O)[C@@H]([C@H](O)C2CCCCC2)NC(=O)C12CCN(Cc1ccc(Oc3ccc(C(=O)O)cc3)cc1)CC2`, the outcome [11] was “inactive”.

In the case of `O=C(O)[C@H](O)[C@@H](O)C(=O)O`, the outcome [8] was “inactive”.

With `Cc1nccn1-c1ccc(Sc2cccc(C3(C(N)=O)CCOCC3)c2)cc1` the AC50 [8] was 32.3 µM (active), the outcome [11] was “inactive” and the AC50 [16] was 19.7 µM (active). The outcome [7] was “inactive”, the AC50 [17] was 0.0243 µM (active) and the outcome [14] was “inactive”. For the same molecule, the AC50 [9] was 6.99 µM (active).

With `O=c1[nH]cnc2c1ncn2[C@H]1CC[C@@H](CO)O1` the outcome [5] was “inactive”.
